Measurements from the supplement of paper PMC11732987, “Enantioselective OTUD7B fragment discovery through chemoproteomics screening and high-throughput optimisation” (Communications Chemistry, 2025).

How the values were obtained:
Assay in all cases: log2 ratio of Biotin-Ahx-Ub-VS probe labelling (fragment/DMSO); higher = less target engagement (more negative = stronger competition), active = hit call of the paper (q ≤ 0.05, log2 ratio ≤ -1)
Details in all cases: compound concentration: 200 uM; treatment time: 3 h
USP9X = USP9X (UniProt Q93008)
Summary of the method: (§1)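 HEK293T lysate (495 µg per sample, in Tris/CHAPS/IGEPAL buffer with protease inhibitors) was exposed in triplicate for 3 h to fragment at 200 µM or to vehicle, then to Biotin-Ahx-Ub-VS at 0.5 µM final for 1 h. Labelled DUBs were enriched on NeutrAvidin, digested with LysC and trypsin, and analysed by diaPASEF LC-MS/MS. Spectronaut label-free quantities were normalised to the global median, and values are average log2 ratios of fragment over vehicle from an unpaired t-test. Only proteins with ≥2 unique peptides were used.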

UniProt O00487 = target: UniProt O00487
Summary of the method: as §1

UniProt O00507 = target: UniProt O00507
Summary of the method: as §1

UniProt P51784 = target: UniProt P51784
Summary of the method: as §1

UniProt Q5T2D3 = target: T1, UniProt Q5T2D3
T1 sequence (whole entry): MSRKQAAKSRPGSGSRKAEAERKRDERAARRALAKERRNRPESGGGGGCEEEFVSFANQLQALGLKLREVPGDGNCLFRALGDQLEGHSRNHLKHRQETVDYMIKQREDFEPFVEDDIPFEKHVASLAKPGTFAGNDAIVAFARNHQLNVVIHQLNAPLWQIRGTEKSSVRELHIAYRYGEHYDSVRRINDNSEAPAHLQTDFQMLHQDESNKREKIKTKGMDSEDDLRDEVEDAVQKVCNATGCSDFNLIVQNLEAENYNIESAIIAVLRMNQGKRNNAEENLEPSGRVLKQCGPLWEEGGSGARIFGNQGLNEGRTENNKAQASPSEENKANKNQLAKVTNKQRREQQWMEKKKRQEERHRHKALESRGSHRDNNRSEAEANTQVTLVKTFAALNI
Summary of the method: as §1

UniProt Q8TE49 = target: T2, UniProt Q8TE49
T2 sequence (whole entry): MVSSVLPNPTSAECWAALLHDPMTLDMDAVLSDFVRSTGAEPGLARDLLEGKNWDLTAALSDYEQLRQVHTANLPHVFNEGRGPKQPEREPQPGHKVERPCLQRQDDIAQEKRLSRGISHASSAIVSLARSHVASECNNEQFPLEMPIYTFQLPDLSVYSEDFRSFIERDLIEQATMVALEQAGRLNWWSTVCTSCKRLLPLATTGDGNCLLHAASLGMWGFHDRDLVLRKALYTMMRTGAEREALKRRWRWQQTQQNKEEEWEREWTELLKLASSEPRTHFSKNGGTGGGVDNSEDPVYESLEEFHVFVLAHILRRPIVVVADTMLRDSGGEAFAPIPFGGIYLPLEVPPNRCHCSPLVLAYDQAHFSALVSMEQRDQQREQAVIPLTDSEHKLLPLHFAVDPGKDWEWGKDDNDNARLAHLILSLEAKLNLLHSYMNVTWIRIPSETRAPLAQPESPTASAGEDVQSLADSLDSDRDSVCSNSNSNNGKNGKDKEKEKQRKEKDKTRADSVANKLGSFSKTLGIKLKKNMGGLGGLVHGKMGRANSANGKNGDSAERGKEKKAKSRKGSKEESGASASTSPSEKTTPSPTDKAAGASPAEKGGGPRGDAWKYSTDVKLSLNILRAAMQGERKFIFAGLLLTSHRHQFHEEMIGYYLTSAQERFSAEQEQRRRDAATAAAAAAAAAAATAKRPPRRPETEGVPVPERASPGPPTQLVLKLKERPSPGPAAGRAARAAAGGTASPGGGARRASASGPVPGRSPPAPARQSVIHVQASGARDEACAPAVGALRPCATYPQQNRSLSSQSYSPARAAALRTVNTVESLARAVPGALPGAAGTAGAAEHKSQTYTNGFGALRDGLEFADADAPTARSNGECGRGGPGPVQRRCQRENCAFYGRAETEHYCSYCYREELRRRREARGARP
Summary of the method: as §1

UniProt Q9P2H5 = target: T3, UniProt Q9P2H5
T3 sequence (whole entry): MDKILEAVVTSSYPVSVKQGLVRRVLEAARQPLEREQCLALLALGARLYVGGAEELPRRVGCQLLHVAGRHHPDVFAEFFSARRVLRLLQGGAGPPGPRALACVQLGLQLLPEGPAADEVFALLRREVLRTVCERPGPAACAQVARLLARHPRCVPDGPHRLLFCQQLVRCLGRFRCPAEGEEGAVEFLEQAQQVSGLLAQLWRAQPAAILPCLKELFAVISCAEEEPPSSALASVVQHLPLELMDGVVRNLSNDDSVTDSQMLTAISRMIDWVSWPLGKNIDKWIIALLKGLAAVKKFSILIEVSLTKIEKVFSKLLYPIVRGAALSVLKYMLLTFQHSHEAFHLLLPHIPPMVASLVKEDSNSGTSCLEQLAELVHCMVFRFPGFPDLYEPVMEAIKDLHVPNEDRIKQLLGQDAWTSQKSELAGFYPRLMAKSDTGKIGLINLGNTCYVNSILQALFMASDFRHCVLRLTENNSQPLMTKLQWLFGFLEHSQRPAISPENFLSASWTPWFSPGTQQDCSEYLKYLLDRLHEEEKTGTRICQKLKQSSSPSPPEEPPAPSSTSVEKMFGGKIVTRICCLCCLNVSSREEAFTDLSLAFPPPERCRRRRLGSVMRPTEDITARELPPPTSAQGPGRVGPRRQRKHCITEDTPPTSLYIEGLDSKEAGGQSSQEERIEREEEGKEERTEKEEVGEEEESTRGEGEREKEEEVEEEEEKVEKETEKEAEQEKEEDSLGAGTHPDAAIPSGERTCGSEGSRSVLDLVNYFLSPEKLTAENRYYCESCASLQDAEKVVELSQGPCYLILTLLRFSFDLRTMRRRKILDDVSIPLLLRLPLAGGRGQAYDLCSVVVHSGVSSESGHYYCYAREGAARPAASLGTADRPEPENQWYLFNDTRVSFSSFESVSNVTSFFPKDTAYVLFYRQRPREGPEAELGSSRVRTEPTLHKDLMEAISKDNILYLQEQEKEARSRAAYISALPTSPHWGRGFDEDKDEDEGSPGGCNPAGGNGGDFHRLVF
Summary of the method: as §1

UniProt Q9UGI0 = target: T4, UniProt Q9UGI0
T4 sequence (whole entry): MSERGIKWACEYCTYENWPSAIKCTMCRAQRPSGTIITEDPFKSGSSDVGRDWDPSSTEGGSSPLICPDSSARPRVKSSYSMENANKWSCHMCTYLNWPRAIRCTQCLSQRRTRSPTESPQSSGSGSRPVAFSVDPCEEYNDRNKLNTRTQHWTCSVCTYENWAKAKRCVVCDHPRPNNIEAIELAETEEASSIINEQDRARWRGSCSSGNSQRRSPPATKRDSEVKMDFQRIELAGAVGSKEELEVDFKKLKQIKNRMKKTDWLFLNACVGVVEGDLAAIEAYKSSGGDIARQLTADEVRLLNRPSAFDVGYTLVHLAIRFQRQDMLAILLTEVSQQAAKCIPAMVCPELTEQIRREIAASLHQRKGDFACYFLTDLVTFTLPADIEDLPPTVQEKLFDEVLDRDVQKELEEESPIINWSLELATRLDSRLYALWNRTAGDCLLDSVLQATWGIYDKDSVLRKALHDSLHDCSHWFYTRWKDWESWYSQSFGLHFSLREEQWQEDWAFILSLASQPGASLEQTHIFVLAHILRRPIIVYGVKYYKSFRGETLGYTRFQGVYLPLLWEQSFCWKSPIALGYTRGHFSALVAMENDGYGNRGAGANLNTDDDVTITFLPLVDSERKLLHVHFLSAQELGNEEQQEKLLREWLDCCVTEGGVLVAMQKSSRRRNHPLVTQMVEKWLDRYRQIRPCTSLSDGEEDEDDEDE
Summary of the method: as §1

YOD1 = target: T5, YOD1 (UniProt Q5VVQ6)
T5 sequence (whole entry): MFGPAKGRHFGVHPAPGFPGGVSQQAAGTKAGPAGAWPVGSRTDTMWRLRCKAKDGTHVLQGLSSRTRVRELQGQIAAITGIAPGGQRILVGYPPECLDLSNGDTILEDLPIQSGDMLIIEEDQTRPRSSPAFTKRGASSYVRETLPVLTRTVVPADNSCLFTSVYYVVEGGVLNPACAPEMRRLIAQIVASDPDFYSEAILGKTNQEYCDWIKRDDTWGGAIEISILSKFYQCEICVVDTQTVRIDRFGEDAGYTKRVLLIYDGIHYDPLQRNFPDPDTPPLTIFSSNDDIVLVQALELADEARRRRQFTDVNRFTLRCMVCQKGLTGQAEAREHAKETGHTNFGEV
Summary of the method: as §1

Measured: log2 ratio of Biotin-Ahx-Ub-VS probe labelling

UniProt O00487, sequence (O00487 whole entry): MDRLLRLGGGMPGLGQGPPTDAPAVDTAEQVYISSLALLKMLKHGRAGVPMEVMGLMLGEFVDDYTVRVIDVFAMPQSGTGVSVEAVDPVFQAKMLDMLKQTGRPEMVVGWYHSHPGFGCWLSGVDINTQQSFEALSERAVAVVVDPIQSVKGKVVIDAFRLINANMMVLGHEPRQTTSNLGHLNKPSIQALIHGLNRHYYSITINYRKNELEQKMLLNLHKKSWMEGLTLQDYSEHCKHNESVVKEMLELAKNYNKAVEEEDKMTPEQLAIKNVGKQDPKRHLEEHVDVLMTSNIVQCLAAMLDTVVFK
UniProt P51784, sequence (P51784 whole entry): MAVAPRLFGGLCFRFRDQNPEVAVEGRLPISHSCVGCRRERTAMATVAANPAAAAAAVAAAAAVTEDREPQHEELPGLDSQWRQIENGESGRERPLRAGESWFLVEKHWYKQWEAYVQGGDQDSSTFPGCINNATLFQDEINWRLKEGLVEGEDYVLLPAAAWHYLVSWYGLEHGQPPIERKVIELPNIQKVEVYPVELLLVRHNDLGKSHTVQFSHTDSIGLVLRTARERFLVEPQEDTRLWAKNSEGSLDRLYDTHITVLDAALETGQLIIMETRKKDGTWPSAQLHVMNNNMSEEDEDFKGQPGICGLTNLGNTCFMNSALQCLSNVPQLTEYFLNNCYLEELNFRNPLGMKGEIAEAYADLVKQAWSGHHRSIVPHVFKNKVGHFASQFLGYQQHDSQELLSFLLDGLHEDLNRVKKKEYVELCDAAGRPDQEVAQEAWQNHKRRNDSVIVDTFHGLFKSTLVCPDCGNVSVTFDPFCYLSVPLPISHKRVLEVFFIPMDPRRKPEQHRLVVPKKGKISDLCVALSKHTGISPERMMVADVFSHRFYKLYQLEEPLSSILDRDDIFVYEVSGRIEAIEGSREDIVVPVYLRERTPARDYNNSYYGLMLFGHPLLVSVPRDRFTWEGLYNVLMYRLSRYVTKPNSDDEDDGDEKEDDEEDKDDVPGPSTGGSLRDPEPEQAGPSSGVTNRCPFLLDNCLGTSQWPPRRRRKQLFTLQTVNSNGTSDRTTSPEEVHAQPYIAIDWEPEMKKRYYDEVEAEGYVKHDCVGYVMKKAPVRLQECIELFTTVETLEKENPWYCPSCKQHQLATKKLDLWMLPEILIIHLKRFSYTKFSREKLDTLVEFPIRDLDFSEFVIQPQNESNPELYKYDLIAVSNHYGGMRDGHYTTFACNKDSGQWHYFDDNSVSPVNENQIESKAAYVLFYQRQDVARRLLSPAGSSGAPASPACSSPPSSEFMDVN
UniProt O00507, sequence (O00507 whole entry): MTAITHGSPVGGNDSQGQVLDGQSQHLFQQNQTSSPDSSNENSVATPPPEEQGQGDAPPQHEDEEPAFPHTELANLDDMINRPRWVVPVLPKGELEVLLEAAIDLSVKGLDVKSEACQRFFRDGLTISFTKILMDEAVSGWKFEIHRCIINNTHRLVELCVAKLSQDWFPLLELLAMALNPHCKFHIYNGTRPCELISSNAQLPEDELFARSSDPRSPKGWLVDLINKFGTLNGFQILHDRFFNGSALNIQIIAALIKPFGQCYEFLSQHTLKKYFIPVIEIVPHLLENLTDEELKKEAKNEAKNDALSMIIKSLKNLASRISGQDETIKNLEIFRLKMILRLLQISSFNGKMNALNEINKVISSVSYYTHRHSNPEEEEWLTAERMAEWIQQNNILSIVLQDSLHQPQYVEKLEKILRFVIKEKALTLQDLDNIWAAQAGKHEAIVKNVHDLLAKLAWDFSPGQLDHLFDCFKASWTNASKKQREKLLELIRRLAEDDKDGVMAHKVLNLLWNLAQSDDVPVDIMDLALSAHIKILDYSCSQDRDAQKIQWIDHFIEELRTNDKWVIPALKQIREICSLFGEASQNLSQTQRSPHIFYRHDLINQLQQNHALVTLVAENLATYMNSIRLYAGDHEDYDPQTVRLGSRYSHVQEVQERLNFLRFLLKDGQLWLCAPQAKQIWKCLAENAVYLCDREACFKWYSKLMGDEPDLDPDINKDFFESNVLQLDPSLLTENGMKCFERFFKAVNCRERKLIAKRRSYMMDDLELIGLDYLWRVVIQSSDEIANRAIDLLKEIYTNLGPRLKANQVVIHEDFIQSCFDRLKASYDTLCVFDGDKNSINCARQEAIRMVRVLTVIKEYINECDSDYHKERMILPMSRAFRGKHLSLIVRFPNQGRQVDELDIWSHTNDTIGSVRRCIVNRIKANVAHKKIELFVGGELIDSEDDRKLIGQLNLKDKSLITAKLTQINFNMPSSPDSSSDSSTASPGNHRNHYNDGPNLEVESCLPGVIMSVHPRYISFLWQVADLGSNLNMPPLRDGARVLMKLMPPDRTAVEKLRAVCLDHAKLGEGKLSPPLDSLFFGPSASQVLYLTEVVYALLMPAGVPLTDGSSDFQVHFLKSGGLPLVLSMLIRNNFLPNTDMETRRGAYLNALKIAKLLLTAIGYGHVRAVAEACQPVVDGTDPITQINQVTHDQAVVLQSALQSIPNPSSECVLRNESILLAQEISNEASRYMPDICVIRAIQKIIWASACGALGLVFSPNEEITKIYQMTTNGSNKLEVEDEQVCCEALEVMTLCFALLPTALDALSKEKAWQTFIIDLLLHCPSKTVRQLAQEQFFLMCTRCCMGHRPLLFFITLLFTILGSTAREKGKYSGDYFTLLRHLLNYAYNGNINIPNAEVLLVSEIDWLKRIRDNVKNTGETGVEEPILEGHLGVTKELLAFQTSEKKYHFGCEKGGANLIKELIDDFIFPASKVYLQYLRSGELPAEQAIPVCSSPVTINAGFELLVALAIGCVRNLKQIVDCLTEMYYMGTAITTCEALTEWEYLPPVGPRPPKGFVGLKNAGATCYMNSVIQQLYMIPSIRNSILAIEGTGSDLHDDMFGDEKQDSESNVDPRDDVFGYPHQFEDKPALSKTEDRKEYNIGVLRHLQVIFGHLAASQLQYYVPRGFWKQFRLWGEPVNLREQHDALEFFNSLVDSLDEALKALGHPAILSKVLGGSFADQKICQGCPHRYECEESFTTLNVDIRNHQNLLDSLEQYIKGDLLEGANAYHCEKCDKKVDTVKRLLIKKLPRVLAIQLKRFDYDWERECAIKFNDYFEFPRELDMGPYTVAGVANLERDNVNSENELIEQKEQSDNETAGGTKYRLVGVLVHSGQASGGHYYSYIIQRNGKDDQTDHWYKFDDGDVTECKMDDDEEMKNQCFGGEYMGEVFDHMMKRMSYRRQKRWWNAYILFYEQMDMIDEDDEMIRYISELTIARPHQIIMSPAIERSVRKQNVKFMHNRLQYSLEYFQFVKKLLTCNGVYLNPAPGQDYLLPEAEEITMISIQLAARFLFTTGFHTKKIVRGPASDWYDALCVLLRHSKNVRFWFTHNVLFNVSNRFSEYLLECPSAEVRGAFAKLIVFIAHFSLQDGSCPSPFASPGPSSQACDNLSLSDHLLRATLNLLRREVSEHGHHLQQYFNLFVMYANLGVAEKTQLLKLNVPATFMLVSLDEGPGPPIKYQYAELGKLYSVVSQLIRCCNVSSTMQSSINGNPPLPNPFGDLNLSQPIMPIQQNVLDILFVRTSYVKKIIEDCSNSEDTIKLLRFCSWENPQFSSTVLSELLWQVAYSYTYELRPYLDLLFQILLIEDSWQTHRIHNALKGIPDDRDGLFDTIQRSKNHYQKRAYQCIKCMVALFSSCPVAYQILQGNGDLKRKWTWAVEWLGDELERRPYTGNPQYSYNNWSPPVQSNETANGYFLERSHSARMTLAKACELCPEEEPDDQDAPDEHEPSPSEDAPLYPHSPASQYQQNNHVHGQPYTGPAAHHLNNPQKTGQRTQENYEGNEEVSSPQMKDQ

O=C(CCl)NC1CCC(C(F)(F)F)CC1 (centres undefined)
inactive: USP9X -0.178 | UniProt O00487 -0.185 | UniProt O00507 -0.728 | UniProt P51784 0.104 | UniProt Q5T2D3 -0.211 | UniProt Q8TE49 -0.706 | UniProt Q9P2H5 0.159 | UniProt Q9UGI0 -0.54 | YOD1 -0.348
